99 compounds from ChEMBL document CHEMBL3988442, “University of Dundee, Small-Polar-MMV Screening Library” (2021) can be followed below.

The whole screen tested about 48,000 compounds, of which about 13,000 (27%) showed an effect of 50% or more. This is one part of the list.

This assay concerns Wolbachia pipientis. Kind of assay: Anti-Wolbachia Cell-Based Screen. Type of assay: functional. Also noted: scale not given: in the data most compounds retested in dose-response had high values. Particulars: 5 µM.
On to `CC(C)COc1cncc(NCc2nnc3ccccn23)n1`, for which the “Percent Effect” value is -11.09%.
`CN(Cc1cccs1)c1nc2c(cnn2C(C)(C)C)c(=O)[nH]1`: the “Percent Effect” value is given as -5.539%.
As to `Cc1cc(C)n(CC2CN(CCc3ccncc3)CCO2)n1` (centres undefined), the “Percent Effect” value is recorded as -8.109%.
Under `O=C(NCC1COCc2c(-c3ccncc3)nnn2C1)[C@H]1CCCO1.O=C(O)C(F)(F)F` (some centres undefined) stands 13.14%.
The value for `Cc1nc(NC(=O)CN2CCOC(Cn3cccn3)C2)sc1C` (centres undefined) was -8.379%; that for `CN(C)Cc1cnc(CC2CCN(CCc3ccccc3)CC2)cn1` was 90.66%.
Under `O=C(N1CCCO1)[C@]12COC[C@H]1CN(Cc1nccs1)C2.O=C(O)C(F)(F)F` stands -2.706%.
Consider `CC(C)CCC(=O)NCCc1ccn(-c2ccccc2)n1`, for which the “Percent Effect” value came to 127.8%.
The value for `COCc1nccc(C2CCCN(Cc3ccc(C#N)cc3F)C2)n1` (centres undefined) was 7.365%; that for `COc1ccc(CN2CC[C@H]3CO[C@H](CNC(=O)N(C)C)[C@H]3C2)cc1.O=C(O)C(F)(F)F` was -1.403%; that for `COc1cccc(CN2CCC3(CCN(C(=O)C4CC=CC4)CC3)C2)c1.O=C(O)C(F)(F)F` was 2.015%.
Take `Cc1cnn(CCC(=O)N2C[C@H]3CC[C@@H]2CN(CC(=O)N(C)C)C3)c1`: the “Percent Effect” value was determined as -5.732%.
For the compound `Cc1cc(C(=O)N2CCCC(c3ccc(C(=O)O)cc3)C2)c(C)o1` (centres undefined), the “Percent Effect” value is reported as 108.3%.
The value for `CN(C)c1ncccc1CNC(=O)NCc1ccco1` was -3.644%; that for `Cl.NCC1CCCCN1C(=O)Cc1cccc(Br)c1` (centres undefined) was -8.019%.
Consider `O=C(c1ccccn1)N1CC[C@H]2C(=O)N(c3ccsc3)CCO[C@H]2C1`, for which the “Percent Effect” value was -15.02%.
As for `CC(NC(=O)NCCN1CCCCCC1=O)c1ccc(Cl)s1` (centres undefined), the “Percent Effect” value is -4.831%.
Regarding `COCCN1CCC1c1cc(N)nc(C)n1` (centres undefined), the “Percent Effect” value came out at 66.06%.
Consider `Cc1ccc(C(=O)N2CCn3cc(CN4CCCCC4)nc3C2)o1.O=C(O)C(F)(F)F`, for which the “Percent Effect” value is reported as 18.27%.
The value for `Cc1nc2ccccn2c1CN1C[C@@H](CN(C)CCO)[C@@H](CO)C1` was -4.106%; that for `CCOc1cccnc1C(=O)N1CCC(c2ccccc2OC)C1` (centres undefined) was -1.787%; that for `C=C(C)CN1CCC(NC(=O)Nc2cc(C(N)=O)ccc2OC)CC1` was -10.13%.
Under `Cc1ccc(C(CNCc2ncc[nH]2)N2CCOCC2)s1` (centres undefined) stands -41.63%; under `CCc1cc(C(=O)N2CCC(C3CCN(c4ncccn4)CC3)C2)on1` (centres undefined), -2.788%.
With `CC1CCCCN1S(=O)(=O)NCCN/C(O)=C1/N=CC=CC1=O` (centres undefined), the “Percent Effect” value was -4.587%.
On to `CC(C)(C)c1n[nH]c(C2CN(CCNC3CCCCC3)CCO2)n1` (centres undefined), for which the “Percent Effect” value is on record as -7.813%.
For `Cc1ccc(CN2C[C@H]3CC[C@@H]2CN(Cc2[nH]cnc2C)C3)o1`, the “Percent Effect” value is on record as 6.692%.
As to `COC(=O)C(NC(=O)c1cc(C)ccc1C)c1cccnc1` (centres undefined), the “Percent Effect” value is listed as -6.12%.
As for `CCOc1ccc(CN2CCN(C(=O)c3ccc(C)n3C)CC2)cc1`, the “Percent Effect” value was found to be 6.046%.
The value for `Cc1ccc2nc(CNCCCN3CCCC3)cc(O)c2c1` was -3.941%.
The value for `CCC(O)(CNCc1cc[nH]n1)c1ccc(Br)cc1` (centres undefined) was 7.461%.
Take `CC1(C)CC(N2Cc3nc(N)ncc3C2=O)CC(C)(C)N1`: the “Percent Effect” value is listed as -10.52%.
Under `Cc1nsc(NCCNS(=O)(=O)c2cccc(Cl)c2)n1` stands 1.185%; under `COCCCN1CC2(CCCCN2C(=O)COC)CC1=O` (centres undefined), -19.41%.
The value for `Cc1ccc(CNC(=O)CNCC2CCN(CCO)CC2)s1` was 0.4784%.
The value for `CC(C)CS(=O)(=O)N1C[C@H]2C[C@H](C(=O)N(C)C)[C@@H](C1)O2` was 117.8%.
As for `CNC(=O)c1cc(NC(=O)Nc2cnn(CC(C)C)c2)ccc1F`, the “Percent Effect” value amounted to 106.8%.
With `CC(C)c1ccc(-n2ncc(C(=O)NCC3COC(C)(C)O3)c2N)cc1` (centres undefined), the “Percent Effect” value is given as 161.1%.
Take `O=C(O)C(F)(F)F.O=C(O)C(F)(F)F.c1cnc(NCc2ncn3c2CN(Cc2cccnc2)CCC3)nc1`: the “Percent Effect” value was determined as 4.407%.
Under `CC(C)(C)n1ncc(NCc2ccccc2)c(Cl)c1=O` stands -16.67%; under `CC(C1CCN(Cc2c(Cl)cncc2Cl)CC1)N1CCOCC1` (centres undefined), 1.146%; under `CCn1cc2c(n1)CN(S(=O)(=O)c1cccnc1)CC2COC.O=C(O)C(F)(F)F` (centres undefined), -12.46%.
Consider `NC(=O)CCn1cc(CNCc2csc(N)n2)c2ccccc21`, for which the “Percent Effect” value stood at -0.3339%.
`COCCCC(=O)Nc1cccnc1N1CCCCC1`: the “Percent Effect” value is 0.2962%.
On to `COc1cccc(C2CCN(c3ccc4cc[nH]c4n3)C2)c1OC` (centres undefined), for which the “Percent Effect” value was -24.45%.
The value for `O[C@H]1CN(Cc2c[nH]nc2-c2ccccc2)CC[C@@]12CCCO2` was 151.3%.
Turning to `CNC(=O)[C@@H]1C[C@H]2CN(Cc3ccc(C)o3)C[C@H]2N1C(C)=O`, the “Percent Effect” value was 14.16%.
For the compound `CC(C(=O)NCc1ccc(N2CCNC(=O)C2)cc1)n1cncn1` (centres undefined), the “Percent Effect” value was -3.383%.
The value for `CNc1cc2c(nn1)CCN(C(=O)c1ccoc1)C2` was 3.239%.
In the case of `COc1ccc(-c2cc(N)on2)cc1`, the “Percent Effect” value stood at 77.55%.
As to `CS(=O)(=O)N1CCc2sc(C(=O)NCCc3ccccn3)cc21`, the “Percent Effect” value is reported as 98.67%.
For `CC(C)(C)c1ncc2c(n1)CN(C(=O)c1ccc(-c3nc[nH]n3)cc1)C2`, the “Percent Effect” value was -2.467%.
For `CCN(C)c1ncnc2c1CCN(C(=O)c1ccsc1)CC2.O=C(O)C(F)(F)F`, the “Percent Effect” value is on record as -2.544%.
For the compound `Cc1ccc(NC(=O)c2cc(S(=O)(=O)N3CCCCC3)c[nH]2)cc1F`, the “Percent Effect” value is listed as 1.173%.
Take `CC(C)c1nnc2n1CCN(C(=O)c1ccc(-n3cnnc3)cc1)C2`: the “Percent Effect” value is on record as -1.108%.
Under `O=C(N1CCC(OCc2ccccn2)CC1)C1(c2ccc(F)cc2)CC1` stands -10.1%.
Take `CC(=O)c1cc(C(=O)NC2(c3ccc(Br)cc3)CC2)n(C)c1`: the “Percent Effect” value is -0.634%.
In the case of `CC(C)c1n[nH]c(C2CN(CC(=O)N(C)Cc3ccco3)CCO2)n1` (centres undefined), the “Percent Effect” value was -2.203%.
The value for `COc1ccc(NC(=O)Nc2c(O)c3ccccc3oc2=O)cc1` was 106%; that for `Cc1nc(N2CCCC2)nc2c1CCN(C(=O)N1CCCC1)CC2` was 98.24%; that for `COCCOCC(=O)Nc1ccc(C)cc1Br` was 93.08%.
Under `c1ccn2cc(CN3CCCC(c4ccn[nH]4)C3)nc2c1` (centres undefined) stands 9.447%; under `Cn1cnc2c1CCN(CCCOc1ccc(S(C)(=O)=O)cc1)C2`, -0.429%.
Under `Cc1ccc(OCC(C)NS(=O)(=O)Cc2ccon2)cc1` (centres undefined) stands 103.4%.
On to `O=C1CCCN1Cc1ncn2c1CN(C(=O)c1cccc(F)c1)CCC2`, for which the “Percent Effect” value is recorded as 7.876%.
As for `CN(C)C(=O)c1ccccc1NC(=O)N(C)Cc1ccccc1O`, the “Percent Effect” value is on record as -13.22%.
The value for `Cc1noc(C)c1C(=O)N1Cc2ncn(C)c2C(COCC(C)C)C1.O=C(O)C(F)(F)F` (centres undefined) was 115.1%; that for `CC(C)(C)CN1Cc2cc3c(cc2NCCC1=O)OCO3` was 93.04%.
The value for `N[C@H]1CC[C@@H](Nc2nccc(CCC(F)(F)F)n2)CC1` was 2.361%.
With `COCC1c2c(cnn2CC2CC2)CCN1Cc1ccc(C)o1.O=C(O)C(F)(F)F.O=C(O)C(F)(F)F` (centres undefined), the “Percent Effect” value is recorded as 107.5%.
The value for `O=C(C1CCOc2ccccc21)N1CCOc2ccc(F)cc21` (centres undefined) was 2.761%.
`Cc1ccc2c(n1)N(CCn1cccn1)CCN(C(=O)NC1CC1)C2.O=C(O)C(F)(F)F`: the “Percent Effect” value was found to be 12.45%.
As for `O=C(O)C(F)(F)F.O=C([C@H]1CCCO1)N1CC[C@H](O)[C@@H]1Cc1ccncc1`, the “Percent Effect” value came to -12.15%.
Under `Cn1ncc2ccc(C3CCCN(C(=O)Cc4cccs4)C3)nc21` (centres undefined) stands 73.59%.
The value for `CC(NCc1ccncc1)c1cc2c(cc1Br)OCCO2` (centres undefined) was -11.71%; that for `Cn1ccnc1SCCNC(=O)Cn1cnc2ccccc2c1=O` was 4.017%; that for `CC[C@H]1CN(C(=O)c2cnc(CN3CCCC3)s2)CC[C@@]1(C)O` was 12.41%.
`Cn1nc(-c2ccc(F)cc2)cc1C(=O)NCCn1ccnc1`: the “Percent Effect” value was 186.2%.
Under `Cc1ncccc1-c1cc2cccnc2n1CCCNC(=O)C1CC1.Cl` stands 102.7%; under `Fc1cnc(N2CCN(Cc3ccc(-c4cc[nH]n4)o3)CC2)nc1`, 10.27%; under `CC(C)C(=O)N1CCC(NCc2c(C(C)C)nn(C)c2N(C)C)CC1`, -18.23%.
In the case of `Cc1ccc(-c2nc(CNCCn3cccn3)cs2)o1`, the “Percent Effect” value came out at -0.9463%.
The value for `O=C(c1ncoc1C1CC1)N1CCCN(CCCc2ccccc2)CC1` was 104.8%; that for `CN(Cc1cnn(C)c1)S(=O)(=O)N1CCCCCC1` was 16.54%; that for `CCC(C)C(=O)NCc1cccc(OCCN(C)C2CCOCC2)c1` (centres undefined) was 6.512%.
Under `CCSc1ncc(-c2cc(C3CCC3)nc(N)c2C#N)cn1` stands 87.05%; under `O=C(NC1CCN(C2CC2)CC1)c1cc(Cl)ccc1-n1cnnn1`, -15.3%; under `CCS(=O)(=O)c1ncc(CN(C)Cc2ccccc2OC)n1CCOC`, -30.57%.
Take `Cn1cc(CN2CC[C@@H]3[C@H]2CCC(=O)N3c2ccccc2)cn1.O=C(O)C(F)(F)F`: the “Percent Effect” value came to 107.5%.
Take `CC(=O)N[C@@H]1CN(C(=O)c2csc(C(C)C)n2)C[C@H]1C(C)C`: the “Percent Effect” value is listed as -24.56%.
The value for `Cc1cc(C(=O)Nc2ccnc(OC3CCOC3)c2)c(C)o1` (centres undefined) was -9.731%.
For the compound `CCCC1CCCN(Cc2csc(-c3cnn(C)c3)n2)CC1` (centres undefined), the “Percent Effect” value was -16.04%.
As to `CCC(CNC(=O)Nc1cnn(CC)c1)N1CCc2ccccc2C1` (centres undefined), the “Percent Effect” value stood at 115.3%.
For `CN(C)Cc1ccnc(C2CCCN2Cc2ccc3ncccc3c2)n1` (centres undefined), the “Percent Effect” value is listed as 102.5%.
For `CNS(=O)(=O)CC(=O)N(C1CCCC1)C1CC1`, the “Percent Effect” value was found to be -5.548%.
Under `Cc1cccc(C(=O)N2C[C@@H]3OCCN(c4ncccn4)[C@@H]3C2)n1.O=C(O)C(F)(F)F.O=C(O)C(F)(F)F` stands -4.674%; under `CC(C)CC(=O)N1CCCC1c1nccnc1Nc1ncccn1` (centres undefined), 105.7%.
The value for `COC(C)(C)c1noc(C2(C#N)CCCCC2)n1` was -1.328%; that for `CCCS(=O)(=O)N1CCC(Nc2c(F)cc(C#N)cc2F)CC1` was 13.62%.
